CYP2C19 inhib – blockers of cytochrome P450 2C19 activity – biochemical, luminescence, ADME assay, primary screen; P33261; CYP2C19 Supersomes, luciferin-H EGE luminescence, 30 min; inhibition, % at 5 µM; hit rate 21% among 96,000;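 active means CYP2C19 inhibition above a set limit at 5 µM in the primary screen, cut at about 50% in these data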;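 further: plate controls were negative control wells for no effect and 2.5 mM tranylcypromine positive control for full effect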
Target sequence (P33261 whole entry, looked up): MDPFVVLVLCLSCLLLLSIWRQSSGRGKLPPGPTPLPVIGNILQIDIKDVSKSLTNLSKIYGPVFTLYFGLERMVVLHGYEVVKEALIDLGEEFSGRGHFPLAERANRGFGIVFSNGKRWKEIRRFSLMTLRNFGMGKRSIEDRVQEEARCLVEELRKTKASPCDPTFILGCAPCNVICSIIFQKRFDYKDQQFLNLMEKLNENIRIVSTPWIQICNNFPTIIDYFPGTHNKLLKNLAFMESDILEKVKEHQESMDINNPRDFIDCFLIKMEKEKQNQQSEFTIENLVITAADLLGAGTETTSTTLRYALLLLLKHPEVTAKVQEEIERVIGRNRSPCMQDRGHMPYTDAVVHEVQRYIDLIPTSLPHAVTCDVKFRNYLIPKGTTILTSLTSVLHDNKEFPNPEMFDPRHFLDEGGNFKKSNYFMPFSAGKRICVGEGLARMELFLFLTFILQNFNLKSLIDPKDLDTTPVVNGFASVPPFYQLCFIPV
PLAP activator – PLAP enzyme activators, biochemical, luminescence, HTS | activation fold at 20 µM | purified PLAP enzyme, luminescent substrate read-out; active compounds read high | hit rate 1.2% among 96,000 | Alkaline phosphatase, placental type (Homo sapiens), P05187; in the data active means activation fold above about 2
CYP2C9 inhib – blockers of cytochrome P450 2C9 activity – biochemical, luminescence, ADME assay, primary screen; CYP2C9 Supersomes, luciferin-H conversion; inhibition, % at 5 µM; hit rate 20% among 96,000;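 active means blocking of liver enzyme CYP2C9 beyond about 50% at 5 µM, limit read from the data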
CYP2C9 activ – human CYP2C9 activators, primary screen, biochemical, luminescence; recombinant CYP2C9, luciferin-H conversion; active compounds read high; factor 1 = untreated enzyme, 0 = blocked; activation factor at 5 µM; AID 1024, 2008; hit rate 1.4% among 96,000; Cytochrome P450 2C9 (Homo sapiens), P11712;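 active means activation factor of 2 or more for CYP2C9 at a 5 µM dose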;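 further: 0 = sulfaphenazole-blocked wells and 1 = vehicle-only wells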
CYP2C19 act – human CYP2C19 activators, primary screen, biochemical, luminescence. recombinant CYP2C19, luciferin-H EGE luminescence; active compounds read high; 0 = fully inhibited enzyme, 1 = untreated enzyme. activation factor at 5 µM. 96,000 tested, under 10 active;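 active means activation factor of at least 2 at 5 µM in the primary screen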;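 further: 0 = wells with 2.5 mM tranylcypromine and 1 = vehicle-only wells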
* hit, by the source's call. A selection: hits, their analogues and other compounds. The true share with any hit is near 31%.

SMILES	CYP2C19 inhib	PLAP activator	CYP2C9 inhib	CYP2C9 activ	CYP2C19 act
Cc1ccc(C(=O)COC(=O)CNS(=O)(=O)c2ccccc2)cc1[N+](=O)[O-]	6	1.1	-5	1.1	0.9
Cc1sc2nc(C)n(/N=C/c3ccccc3O)c(=O)c2c1C	86*	0.9	-10	1.1	0.1
Cc1ccc(S(=O)(=O)c2c(N)n(CCCO)c3nc4ccccc4nc23)cc1	92*	1.6	92*	0.1	0.1
Fc1ccc(NC(=S)N2CCCc3ccccc32)cc1	40	0.9	7	0.9	0.6
Cc1ccc(N(C(=O)CCC(=O)Nc2cc(C)on2)C(C(=O)NC2CCCC2)c2cccs2)cc1 (stereo not given)	95*	0.9	89*	0.1	0.1
CCCN1Cc2cccc(C(=O)NC(C)c3cccs3)c2C1=O (stereo not given)	23	1.2	30	0.7	0.8
O=C(C1CC1)N1CCN=C1SCc1cccc(F)c1	90*	1	27	0.7	0.1
CC1CCN(c2nnc(NC(=O)Cn3c(=O)oc4ccccc43)s2)CC1	-3	1	10	0.9	1
CC1=CC(C)(C)N2C(=O)C3(N=C(N)NC(Nc4ccccc4)=N3)c3cc(C)cc1c32 (stereo not given)	5	2.1*	8	0.9	1
CCOC(=O)c1c(-c2ccc(OC)cc2)csc1NC(=O)CNCc1ccco1	53*	1.5	70*	0.3	0.5
COc1cc(OC)cc(C(=O)N2CCN(Cc3ccccc3C(F)(F)F)CC2)c1	78*	1.4	30	0.7	0.2
COc1ccc(Cl)cc1NC(=O)C(C)Sc1n[nH]c(N)n1 (stereo not given)	40	1.8	-129	2.3*	0.6
COC(=O)C(Cc1cnc(Cl)s1)(C(=O)OC)c1ccc(C(F)(F)F)cc1[N+](=O)[O-]	87*	1.4	51*	0.5	0.1
c1ccc(-c2cc(N3CCOCC3)nc3ccccc23)cc1	14	1.6	22	0.8	0.9
CCCCCOc1ccc(OC(=O)c2ccncc2)cc1	39	1.1	38	0.6	0.6
Cc1cc(S(=O)(=O)Nc2ccc(N(C)C)cc2)c(C)s1	100*	0.9	100*	0	0
CCn1c(COc2ccc(Cl)cc2)nnc1SCC(=O)Nc1ccc2c(c1)OCO2	6	0.9	19	0.8	0.9
CCCCC(c1nnnn1CC1CCCO1)N1CCN(c2nc3ccccc3s2)CC1 (stereo not given)	70*	1.6	76*	0.2	0.3
O=C(COC(=O)CNC(=O)C1CCCCC1)Nc1ccc2ccccc2c1	69*	0.9	36	0.6	0.3
O=C(CN(Cc1ccccc1)S(=O)(=O)c1ccc2c(c1)OCCO2)N/N=C/c1ccc(F)cc1	30	1	36	0.6	0.7
CC(=C1C(=O)c2ccccc2C1=O)N1CCC(C(N)=O)(N2CCCCC2)CC1	-2	1.1	-6	1.1	1
COc1cccc(C2=CC(c3ccc(N(C)C)cc3)n3ncnc3N2)c1 (stereo not given)	30	1	53*	0.5	0.7
O=C(Cn1nnc(-c2ccccc2)n1)Nc1ccccc1N1CCOCC1	63*	1.1	74*	0.3	0.4
CC1=C(C(=O)Nc2ccccc2)C(c2ccco2)NC(=S)N1 (stereo not given)	14	1	11	0.9	0.9
COc1cccc(-c2csc(N3CCN(C(=O)C4CCCCC4)CC3)n2)c1	77*	1.5	58*	0.4	0.2
SMILES	CYP2C19 inhib	PLAP activator	CYP2C9 inhib	CYP2C9 activ	CYP2C19 act
O=c1ccn(-c2cccc(C(F)(F)F)c2)nc1-c1ccn(-c2ccccc2F)n1	41	1.3	69*	0.3	0.6
CC(=O)OCC(OC(C)=O)C(OC(C)=O)C(OC(C)=O)C(=O)Nc1ccc(C)cc1 (stereo not given)	13	1.3	0	1	0.9
CCOc1ccc(C=NC23CN4CN(CN(C4)C2)C3)cc1	5	1.1	-9	1.1	0.9
Cc1nc2sc(C(c3ccc(F)cc3)N3CCOCC3)c(O)n2n1 (stereo not given)	-8	1.2	4	1	1.1
COc1ccc(CNC(=O)C2CC(=O)N(c3ccc(OCC(=O)N4CCCCC4)cc3)C2)cc1 (stereo not given)	32	1.7	47	0.5	0.7
Cc1c(NC(=O)CSc2nnc3c4ccccc4n(CCc4ccccc4)c3n2)c(=O)n(-c2ccccc2)n1C	23	1.3	33	0.7	0.8
COc1ccc(NC(=O)CSc2nnc(CN3CCOCC3)n2-c2ccccc2)cc1Cl	33	1.6	25	0.7	0.7
CCCCNS(=O)(=O)C1CCS(=O)(=O)C1 (stereo not given)	-6	0.9	7	0.9	1.1
CCOC(=O)CNC(=O)Cn1cnc2c(nnn2-c2cccc(Cl)c2)c1=O	10	1	-44	1.4	0.9
Cc1cc(C)nc(N2CCCC(C(=O)Nc3nc4ccc(S(C)(=O)=O)cc4s3)C2)n1 (stereo not given)	87*	1.5	83*	0.2	0.1
CCCc1ccccc1OCCNC(C)=O	26	0.9	9	0.9	0.7
N#Cc1ccccc1NC(=O)CSc1nccn1CCc1ccccc1	59*	0.8	-40	1.4	0.4
O=C(Nc1nnc(C23CC4CC(CC(C4)C2)C3)s1)c1ccco1	10	1	-2	1	0.9
CCN(CC)c1ccc(/C=C(/C#N)c2nc3ccc(C)cc3[nH]2)c(OC(C)C)c1	60*	0.7	72*	0.3	0.4
NC(=O)c1ccc(N2CCCCC2)c(N2C(=O)C3CC=CCC3C2=O)c1 (stereo not given)	50*	1	31	0.7	0.5
CCN(CCO)c1cc(Cl)nc(SC)n1	-7	1	-90	1.9	1.1
Cc1c(C(=O)N2CCOCC2)oc2c1C(=O)CC(C)(C)C2	-2	0.8	7	0.9	1
O=C(CSc1nnc2scc(-c3ccccc3)n12)c1ccc2c(c1)OCCO2	-8	0.8	-10	1.1	1.1
Cc1c(NS(C)(=O)=O)c(=O)n(-c2ccccc2)n1C	-7	1	-1	1	1.1
CCc1ccc(NC(=O)c2ccccc2NC(=O)C2CCCO2)cc1 (stereo not given)	21	1.1	59*	0.4	0.8
Cn1c(Oc2ccccc2)c(C=O)c2ccccc21	47	0.8	-59	1.6	0.5
CCC(C)c1c(O)nc(SCc2ccccc2)[nH]c1=O (stereo not given)	-22	1.3	-5	1.1	1.2
CCN(CCNC(=O)CCCn1nc(C)n2c(cc3sccc32)c1=O)c1ccccc1	45	0.9	0	1	0.6
